Screens: PubChem BioAssay, several laboratories
Most compounds without a hit are left out; they make up all but 3.2% or so of the library.
DAGLB inhibitor: blocks human DAGLB lipase activity; inhibition, % at 5.17 µM; hit rate 0.059% among 340,000; HEK293T DAGLB membrane lysate, EnzChek fluorogenic substrate; Q8NCG7; in the data active means inhibition above about 34%
rCAG RNA binder: binds r(CAG) RNA repeats; inhibition, % at 3 µM; hit rate 1.3% among 370,000; AID 651821; r(CAG) RNA repeat, TO-PRO-1 dye displacement fluorescence;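 active means inhibition above the plate cutoff, the mean of all test compounds on that plate plus 3 SD, cut at about 35% in these data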;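 further: higher means more dye released from RNA so lower well fluorescence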
NadD inh: NadD (S. aureus) enzyme inhibition; purified NadD enzyme, colorimetric absorbance read-out; inhibition, % at 20 µM; hit rate 0.78% among 360,000; AID 602399; in the data active means inhibition above about 26%
DSG3 Ab inh: inhibitors of pemphigus antibody binding to human desmoglein-3 | DSG3-coupled beads, scFv-anti-DSG3-GFP binding, flow cytometry; active compounds read low | hit rate 0.48% among 310,000 | AID 588358 | binding (percent of control), % at 10 µM;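 active means binding more than 3 SD below its plate's average and above zero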;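 further: hits lower antibody fragment binding to DSG3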
MsrA inh: inhibitors of bovine MsrA. hit rate 0.75% among 360,000. purified bovine MsrA, absorbance read-out. inhibition, % at 15.5 µM; in the data active means inhibition above about 4.5%
bovine MsrA act: activates bovine MsrA enzyme. purified bovine MsrA, absorbance read-out. activation, % at 10.6 µM. hit rate 0.3% among 360,000; in the data active means activation above about 7.5%
rCAG binder conf: r(CAG) RNA repeat binding, confirmation. TO-PRO-1 dye displacement fluorescence. inhibition, % at 3 µM. hit rate 70% among 4,300. shares compounds with rCAG RNA binder;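 active means inhibition above a per-plate cutoff, the mean inhibition of sample wells plus 3 SD, cut at about 35% in these data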;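 further: loss of TO-PRO-1 fluorescence as compound displaces dye from 1x1 AA loop RNA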
dCAG dye counter: DNA CAG dye complex inhibition counter-screen; shares compounds with rCAG RNA binder; d(CAG) DNA oligo TO-PRO-1 dye displacement, fluorescence; inhibition, % at 3 µM; hit rate 94% among 4,300;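 active means inhibition above its plate's cutoff, the mean test-well inhibition plus 3 SD, cut at about 4.8% in these data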;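 further: hits displace the dye from DNA and so lower well fluorescence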
DNA CAG DR: disrupts DNA CAG TO-PRO-1 complex in dose response; hit rate 20% among 250; shares compounds with rCAG RNA binder; DNA CAG/GTC duplex TO-PRO-1 dye displacement fluorescence; IC50, µM; AID 686960; in the data active means IC50 below about 10 µM
Numbers stand for hits; i = inactive; ? = inconclusive; nt = not tested or not shown; ! = not active in a repeat.

SMILES	DAGLB inhibitor	rCAG RNA binder	NadD inh	DSG3 Ab inh	MsrA inh	bovine MsrA act	rCAG binder conf	dCAG dye counter	others
O=C(NCC(c1cccs1)N1CCOCC1)c1ccccc1NS(=O)(=O)c1ccc(Cl)c([N+](=O)[O-])c1 (stereo unspecified)	i	77.6	i	i	i	i	78.4	36.3
O=C(O)c1ccc(NC(=O)c2cn(-c3ccccc3)nc2-c2cccc(Cl)c2)cc1	i	36	i	i	i	i	55	19
O=C(O)c1ccc(-n2cccc2/C=C2/NC(=O)N(c3cccc(Cl)c3)C2=O)cc1	i	38.5	i	i	i	i	i	8.8
COc1cc(-c2nnc(SCc3cc(=O)oc4cc(O)c(O)cc34)o2)cc(OC)c1OC	i	58.5	i	i	i	i	64.0	29.9
NS(=O)(=O)c1ccc(N/N=C/c2ccccc2C(=O)O)c([N+](=O)[O-])c1	i	i	i	i	i	i	nt	nt
N#CC1=C(N)OC2=C(C(=O)CC(c3ccccc3)C2)C1c1ccoc1 (stereo unspecified)	i	i	i	i	i	i	nt	nt
CCOc1ccc([C@@H]2CC=C(C(=O)O)[C@H](c3ccc(F)cc3)N2S(=O)(=O)c2ccc(C)cc2)cc1	i	52	i	i	i	i	51	15
Cc1cc(C)n(-c2ccc(C)c(Cl)c2)n1	i	i	i	i	i	i	nt	nt
COc1ccc(-c2csc(NC(=O)Nc3ccccc3)n2)cc1	i	40	i	i	i	i	i	16
CCCCCCCC(=O)NNC(=O)Cc1ccccc1	i	nt	i	i	nt	i	nt	nt
C[C@@H]1[C@H](O)[C@@H](C)/C=C/C=C/C=C/C=C/C=C/C=C/C=C/[C@H](OC2O[C@H](C)[C@@H](O)[C@H](N)[C@@H]2O)C[C@@H]2O[C@](O)(C[C@@H](O)C[C@@H](O)[C@H](O)CC[C@@H](O)C[C@@H](O)CC(=O)O[C@H]1C)C[C@H](O)[C@H]2C(=O)O (stereo partly specified)	nt	40.7	nt	nt	nt	nt	44.3	13.8	DNA CAG DR=i
N/C(=N\N=C\c1cccs1)SC1CC(=O)N(c2ccc(Br)cc2)C1=O (stereo unspecified)	i	38.2	i	i	i	i	70.4	24.8	DNA CAG DR=i
Nc1c(/C=C2\C=Nc3ccccc32)c(=O)nc2sc(CC(=O)N3CCOCC3)nn12	i	47.6	i	i	i	i	i	8.7
COc1cccc2c(=O)c3c([nH]c12)OC(C)(C)C3	i	i	i	i	i	i	nt	nt
Oc1ccc(-c2cnc(-c3ccc(O)cc3)nc2)cc1	i	i	i	i	i	i	nt	nt
C[C@H](CCC(=O)O)[C@H]1CC[C@H]2[C@@H]3CC[C@@H]4C[C@H](O)CC[C@]4(C)[C@H]3C[C@H](O)[C@]12C	i	36.7!	i	i	i	i	40.0	6.7
Fc1ccc(-c2nc3ccc(Cl)cn3c2Cc2ccccc2C(F)(F)F)cc1	nt	38	i	nt	i	i	i	i
CCOC(=O)C1=NOC(C(=O)NC2CCCC2)(C(=O)c2ccc(OC)cc2)C1 (stereo unspecified)	nt	i	nt	nt	nt	nt	nt	nt
O=Cc1ccc(-c2ccccc2C(=O)O)o1	i	i	i	i	i	i	nt	nt
Cc1ccc2c(c1)N(CCCC(=O)NCc1cccs1)C(=O)CO2	nt	i	nt	nt	nt	nt	nt	nt
O=C1CS(=O)(=O)N(Cc2ccc(F)cc2)c2ccccc21	i	41	i	i	i	i	i	4.5
CC(=O)c1cc2c(cc1C)CCCC2(C)C	nt	i	i	nt	i	i	nt	nt
O=C(CSc1nnc(SCc2ccccc2)s1)NNC(=S)Nc1ccccc1	i	43	i	i	i	i	52	18	DNA CAG DR=i
CC1(C(=O)NS(=O)(=O)c2ccc(Cl)s2)CCN1C(=O)C1(c2ccccc2)CCCC1 (stereo unspecified)	nt	49	i	nt	i	i	51	16
CCN1C(=O)[C@H]2[C@@H](c3ccc(C(F)(F)F)cc3)N[C@]3(CCCN(Cc4ccc(F)cc4)C3=O)[C@H]2C1=O	i	i	i	i	i	i	nt	nt
SMILES	DAGLB inhibitor	rCAG RNA binder	NadD inh	DSG3 Ab inh	MsrA inh	bovine MsrA act	rCAG binder conf	dCAG dye counter	others
CCOc1ccc(-c2ccc(/C=C3/C(=N)N4C=CSC4=NC3=O)o2)c([N+](=O)[O-])c1	i	i	i	i	i	i	nt	nt
O=[N+]([O-])c1ccccc1C=Nn1c(-c2cc(-c3ccccc3)n[nH]2)n[nH]c1=S	nt	47	nt	nt	nt	nt	53	19
COc1ccc2c(c1)cc(C(=O)N/N=C/c1c(O)c(C(=O)O)cc3ccccc13)n2C	i	91	i	?	i	i	89	68
CCOC(=O)Cc1csc(NC(=O)CSc2nc(-c3ccccc3)c(C#N)c(=O)[nH]2)n1	i	64	i	i	i	i	57	20
Cc1ccc2[nH]c(C(=O)O)c(NC(=O)CN3CCN(c4cccc(C)c4C)CC3)c2c1	i	65	i	i	i	i	69	28
CC(=O)Nc1cccc(-c2nc3ccccc3n2C(C)C(=O)NC(C)(C)C)c1 (stereo unspecified)	nt	i	nt	nt	i	nt	nt	nt
Cc1ccc2nc(-c3ccc(NS(=O)(=O)c4ccc(F)cc4)cc3)sc2c1	i	48	i	i	i	i	60	24
Cc1cc(=O)[nH]c(N/N=C/c2ccc(Cl)cc2Cl)n1	i	i	i	i	i	i	nt	nt
COC(=O)C1CN(Cc2cn(CCOC(C)=O)nn2)CCS(=O)(=O)N1Cc1ccc(OC)cc1 (stereo unspecified)	nt	i	nt	nt	nt	nt	nt	nt
CCOC(=O)[C@H](Cc1ccccc1)NC(=O)[C@H]1C[C@@]2(N3CCCCC3)c3ccccc3N(C(=O)OC(C)(C)C)[C@H]2N1C(=O)OC(C)(C)C	nt	i	nt	nt	nt	nt	nt	nt
CC1(c2ccc(OC(F)F)cc2)NC(=O)N(CC(=O)Nc2ccccc2)C1=O (stereo unspecified)	i	i	i	i	i	i	nt	nt
CCCc1cc(=O)n2[nH]c(C)c(-c3ccccc3)c2n1	i	i	i	i	i	i	nt	nt
Cc1cc(N2CCN(C(=O)Oc3ccc(-c4ccccc4)cc3)CC2)c2ccccc2n1	nt	i	nt	nt	nt	nt	nt	nt
COc1ccccc1N1CCN(C(=O)Cc2c(C(=O)O)[nH]c3ccc(Cl)cc23)CC1	i	38.8	i	i	i	i	41.9	11.4
COC(=O)C(CC(C)C)NC(=O)CSc1nc(-c2ccccc2)c(C#N)c(=O)[nH]1 (stereo unspecified)	i	i	i	i	i	i	nt	nt
CC(C(=O)Nc1ccc(O)cc1C(=O)O)N1C(=O)/C(=C\c2cccs2)SC1=S (stereo unspecified)	i	80.1	i	i	i	i	79.8	41.0
Cc1cc(Br)cn2c(Cc3ccccc3C(F)(F)F)c(-c3ccc(F)cc3)nc12	nt	55	nt	nt	i	nt	43	11	DNA CAG DR=i
COc1ccc(CN2c3ccccc3C(=O)CS2(=O)=O)cc1OC	nt	35	nt	nt	i	nt	i	6.5
COc1ccc(NC(=O)c2cc(C3CCCCN3S(=O)(=O)c3ccc(C#N)cc3)on2)c(C)c1 (stereo unspecified)	nt	i	i	nt	i	i	nt	nt
CC1CCCC(NC(=O)COC(=O)c2ccccc2[N+](=O)[O-])C1C (stereo unspecified)	i	i	i	i	i	i	nt	nt
CC1(C(=O)NS(=O)(=O)c2cccc(F)c2)CCN1C(=O)Cc1ccc(-c2ccccc2)cc1 (stereo unspecified)	nt	51	i	nt	i	i	50	15
COc1ccc(C)cc1S(=O)(=O)N1CCN(C/C=C/c2ccccc2)CC1	i	i	i	i	i	i	nt	nt
